# Source: ChEMBL document CHEMBL3988442, “University of Dundee, Small-Polar-MMV Screening Library” (2021)
# About 900 (1.7%) of roughly 53,000 compounds showed an effect of 50% or more. For the sample, strong results were picked, then their nearest neighbours and some compounds at random.
# Test system: Mycobacterium tuberculosis
# Assay: Cornell - Phenotypic assay to identify agents that inhibit growth of Mycobacterium tuberculosis
# Type: functional
# Set-up: scale not given: direction of the effect not stated beside the values
# Conditions: 10 mM as filed; unlikely as a test dose
row,Compound,Percent Effect
1,CCn1nc(C)c2ncnc(N(C)C)c21,-48.95%
2,COCc1nnc(C(=O)N2CCC(N3CCCCC3)CC2)o1,-29.51%
3,Cc1nnsc1C(=O)NCCNS(=O)(=O)c1cccs1,-32.34%
4,COCC(=O)NCc1cc(=O)n2c(n1)CN(Cc1ccccc1)CCC2.O=C(O)C(F)(F)F,6.068%
5,O=C(c1cnco1)N1CCC(Cc2cccc3ncccc23)CC1,-21.16%
6,CNC(=O)Nc1cnc2cc(Cl)ccc2c1O,-22.82%
7,Cc1noc(C)c1-c1cc(CCC2CN(C(=O)C(C)C)CCO2)ncn1 (stereo not given),37.61%
8,CN1C(=O)CCCC12CCCN(Cc1cccs1)C2.O=C(O)C(F)(F)F (stereo not given),15.82%
9,CCc1ccc(S(=O)(=O)Nc2cnc(N3CCOCC3)nc2)cc1,24.89%
10,CC(=O)N1CCC(C(=O)NC2CCc3nccn3C2)CC1 (stereo not given),-4.558%
11,COCCN1CCCC(c2nc(C)n3c(C)c(C)sc23)C1 (stereo not given),6.759%
12,CSc1cccc(CN(C)C(=O)c2cccc(C3CCCNC3)c2)c1 (stereo not given),36.25%
13,CN1CC2(CCCN(Cc3cccc(CCN)c3)C2)OC1=O (stereo not given),4.729%
14,COc1ccccc1CCC(=O)N1CCCC(OCc2cccnc2)C1 (stereo not given),-21.64%
15,Cc1nc[nH]c1CN1CCCC12CCN(c1nc3ccccc3s1)CC2,-4.142%
16,Cc1cc(N2CCC(CO)(CC3CCCCO3)CC2)nc2ccccc12 (stereo not given),-1.855%
17,Fc1cnc(N2CCC3(CC2)CC(OCc2cccnc2)CO3)nc1.O=C(O)C(F)(F)F.O=C(O)C(F)(F)F (stereo not given),8.704%
18,O=C(c1cn(-c2ccccc2C(F)(F)F)nn1)N1CCSCC1,17.85%
19,Cc1csc(CNC(=O)N2CCN(Cc3ccco3)CC2)n1,5.266%
20,CNc1cc(CCNC(=O)C2CCCC2)nc(-c2ccccn2)n1,52.1%
21,COCCCN(C)c1nc(-c2ccncc2)nc2c1CCN(C(C)=O)C2,-26.88%
22,Cc1ccc(S(=O)(=O)Nc2ccc(-n3cccc3C(=O)O)c(C)c2)s1,77.19%

row,Compound,Percent Effect
1,Cc1cc(=O)[nH]c(-n2nc(-c3cccs3)cc2N)n1,98.99%
2,COc1ccc(CN(Cc2ccco2)Cc2[nH]cnc2C)c(OC)c1.O=C(O)CC(O)(CC(=O)O)C(=O)O,39.21%
3,CCOc1ccc(NC(=O)NCCS(=O)(=O)CC)cc1C,60.38%
4,O=S(=O)(Nc1ccc(N2CCOCC2)cn1)c1cccc(F)c1,37.01%
5,CCCc1nc(N2CCCCCC2)c2c(n1)c(C)nn2CC,68.4%
6,COCCNc1cc(-c2ccccc2C(N)=O)c2cc[nH]c2n1,26.26%
7,Cc1cc(CN2CCN(Cc3ccc(C#N)cc3F)CC2)no1,-3.509%
8,c1cncc(CNc2ccccc2-c2nn[nH]n2)c1,72.98%
9,Cc1cc(C2CCCCN2C(=O)c2ccsc2)nc2nccn12 (stereo not given),-13.93%
10,CCCNC(=O)c1cc(-c2ccn(C(C)C)n2)n2ccccc12,54.8%
11,CN1C(=O)[C@H](OC(N)=O)[C@@H](C(=O)Nc2ccccc2)C12CCNCC2,-56.88%
12,CN(C)S(=O)(=O)N1CCOC(c2cccc(-c3cncnc3)n2)C1 (stereo not given),50.13%
13,COCC(=O)NCc1ccc(-c2ccccc2C(=O)O)cn1,56.05%
14,COc1cc(OC)cc(-c2noc(CC(N)c3ccccc3)n2)c1 (stereo not given),63.98%
15,Cc1cnn(CCNCc2csc(COc3ccccc3)n2)c1,79.25%
16,CC(C)N1CCCC(c2cc(C(F)(F)F)nc3nccn23)C1 (stereo not given),55.76%
17,Cc1nn2cc(CNc3nccc(CCC(F)(F)F)n3)nc2s1,14.28%
18,O=C(C1CCC1)N1C[C@@H]2CCN(c3cccnc3)C[C@@H]2C1.O=C(O)C(F)(F)F,-17.68%
19,NC(=O)c1cnc(NC2CCC(c3ccccc3)CC2)c(Cl)c1 (stereo not given),57.03%
20,O=C(N1CCCO1)[C@@]12CCO[C@@H]1CCN(Cc1ccccn1)C2.O=C(O)C(F)(F)F.O=C(O)C(F)(F)F,16.34%
21,Cc1nc(C)n(CC2CCCN2Cc2nc3ccccc3c(=O)[nH]2)n1 (stereo not given),-38.81%
22,O=C(c1nnn(-c2ccc(C(F)(F)F)cc2)n1)N1CCC(O)CC1,42.24%

row,Compound,Percent Effect
1,Cc1cnc(NS(=O)(=O)c2ccccc2)s1,18.01%
2,CC(C)NC(=O)[C@H](C)NC(=O)N1CCN(c2ccc(Cl)cc2)CC1,-2.997%
3,Cc1csc(CN2CCC[C@]3(C[C@H](OCC4CC4)CO3)C2)n1,14.79%
4,CC(C)C(NC(=O)c1ccc(N2CCOCC2)nc1)c1cccs1 (stereo not given),5.892%
5,CCOc1cccc(C2CC(=O)NCc3nc(N4CCCC4)sc32)c1 (stereo not given),-20.96%
6,O=C(CSC1CCc2ccccc2NC1=O)NC1CC1 (stereo not given),-0.1015%
7,Cn1c(C(=O)N2CCC(CC(N)=O)CC2)c(Cl)c2ccccc21,-5.817%
8,COc1cccc(N2CCC(CNC(=O)NCc3ccco3)C2)c1 (stereo not given),-31.24%
9,O=C(Cn1ncc2c(c1=O)CCCCC2)Nc1cccc2[nH]ccc12,32.47%
10,CCNC(=O)c1cc2n(n1)CCCO2,-8.867%
11,Cc1cnn(CCNCc2ccc(OCc3csc(C)n3)cc2)c1,22%
12,CC(=O)N1CCN(C(C)c2nnc(CC(C)C)o2)CC1 (stereo not given),3.173%
13,Cc1nnc(SCC(=O)c2cc3c(cc2Cl)NC(=O)C3)s1,21.14%
14,CC(C)(C)c1ncc(C(=O)NCCNC(=O)c2cccs2)s1,-14.14%
15,Cn1ccc2cc(C(=O)NC3CCOC(C)(C)C3)ccc21 (stereo not given),38.28%
16,COc1cccc(OCc2cc(C(=O)N3CC(O)C3)n[nH]2)c1,3.061%
17,NC(=O)c1c(-c2ccc(Cl)cc2)csc1NC(=O)CCC(=O)O,-1.119%
18,COC(=O)c1cccn1C1CCN(C(=O)c2ccc(C)[nH]c2=O)CC1,-31.25%
19,N#CCc1ccc(NC(=O)CNc2ccc(Br)cc2F)cc1,10.15%
20,Cc1nn(C)c2nc(N(CCN(C)C)C3CCCC3)sc12,19.35%
21,NC(=O)c1ccc(C(=O)N(Cc2ccc(O)cc2)CC2CC2)cc1,-5.401%
